Only some compounds are listed: those with a hit (about 3.4% of all), similar ones and a draw of the others.
FBW7 activator: FBW7 E3 ligase activators, primary screen, biochemical, AlphaScreen, human | AlphaScreen FBW7–phospho-cyclin E peptide binding, activator screen | normalized activity (activation), % at 26.1 µM | hit rate 0.13% among 650,000 | AID 1259310, 2017; in the data active means normalized activity above about 1.9%;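 further: purified mutant Fbw7 with reduced substrate affinity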
Target sequence (Q969H0 whole entry, looked up): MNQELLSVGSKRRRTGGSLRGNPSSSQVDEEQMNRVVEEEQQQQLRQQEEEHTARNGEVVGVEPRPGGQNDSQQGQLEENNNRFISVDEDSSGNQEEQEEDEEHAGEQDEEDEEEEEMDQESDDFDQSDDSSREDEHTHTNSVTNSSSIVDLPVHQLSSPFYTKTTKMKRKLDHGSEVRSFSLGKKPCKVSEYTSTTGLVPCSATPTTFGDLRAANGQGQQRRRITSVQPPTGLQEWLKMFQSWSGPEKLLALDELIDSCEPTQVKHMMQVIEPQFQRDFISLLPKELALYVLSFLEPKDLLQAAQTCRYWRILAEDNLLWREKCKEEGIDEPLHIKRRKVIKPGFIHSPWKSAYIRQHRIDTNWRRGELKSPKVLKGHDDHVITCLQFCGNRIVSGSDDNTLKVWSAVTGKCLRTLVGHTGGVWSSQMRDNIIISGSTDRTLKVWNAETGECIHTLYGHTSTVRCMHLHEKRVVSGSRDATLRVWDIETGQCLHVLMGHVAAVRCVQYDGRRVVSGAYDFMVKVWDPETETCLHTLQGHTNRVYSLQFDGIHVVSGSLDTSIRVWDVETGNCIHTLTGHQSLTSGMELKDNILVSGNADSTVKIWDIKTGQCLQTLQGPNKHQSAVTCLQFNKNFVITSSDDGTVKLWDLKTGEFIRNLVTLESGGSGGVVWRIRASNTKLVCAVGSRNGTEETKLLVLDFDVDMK
GPR151 ag: activators of human GPR151, primary screen, cell-based, PathHunter beta-arrestin, luminescence | PathHunter beta-arrestin GPR151 cells | activation, % at 11.2 µM | hit rate 1% among 650,000; in the data active means activation above about 4.9%;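 further: 0% = median of compound wells and 100% = cells with positive control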
MITF primary: MITF inhibitors, primary screen, biochemical, AlphaScreen, human; AlphaScreen MITF homodimerization, bead proximity signal; inhibition, % at 2.6 µM; hit rate 0.91% among 650,000; in the data active means inhibition above about 50%;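 further: 0% = vehicle wells with protein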
TEAD-YAP block: TEAD-YAP interaction inhibition, primary screen, TEAD-YAP interaction inhibitor project, luminescence, HEK-TIYL cells; TEAD-Gal4/YAP UAS-luciferase luminescence; inhibition, % at 9.12 µM; hit rate 1.4% among 640,000; AID 1259422, 2018; in the data active means inhibition above about 32%;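 further: 0% = median of test compound wells and 100% = reference inhibitor wells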
GPR151 conf act: GPR151 activators, triplicate retest, confirmation, cell-based, PathHunter beta-arrestin, luminescence; shares compounds with GPR151 ag; GPR151 PathHunter beta-arrestin cells, 90 min; % of EA-reagent control over plate median; activation, % at 11.2 µM; 6,700 tested, under 10 active;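 active means mean percent activation across replicates above the confirmation screen cutoff of 4.91%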
GPR119 counter: GPR119 activators in beta-arrestin cells, counter-screen for GPR151 activator project, cell-based, PathHunter beta-arrestin, luminescence, triplicate | activation, % at 11.2 µM | hit rate 0.3% among 6,700 | shares compounds with GPR151 ag | 90 min; 0 = compound-well median, 100 = enzyme-acceptor control;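 active means mean percent activation in the counterscreen above 29.09%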;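 further: counterscreen on off-target GPR119 to flag nonselective hits from the GPR151 activator screen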
Starred values were filed as active, the others as inactive; nt = not tested or not shown; ! = a repeat was not active.

SMILES	FBW7 activator	GPR151 ag	MITF primary	TEAD-YAP block	GPR151 conf act	GPR119 counter
CCc1nc(-n2nc(C)cc2N)c2c3c(sc2n1)CCCC3	0	6.5*	-3	-2	1	-8
COc1cc2c(cc1OC)C(C)N(C(=O)c1ccccc1Cl)CC2 (stereo unspecified)	0	0	-7	0	nt	nt
N=C1C(c2nc3ccccc3[nH]2)=C(O)CN1CCc1ccccc1	0	5.3*	4	-20	0	-3
c1ccc(CNc2cc(Nc3ccncc3)ncn2)cc1	0	5.4*	-5	-1	0	1
COc1ccccc1Oc1ccc(C(N)=O)cc1[N+](=O)[O-]	0	1	-6	-4	nt	nt
CCOc1cccc(C2NC(C)(C(=O)O)C3C(=O)N(c4ccccc4OC)C(=O)C23)c1O (stereo unspecified)	0	1	-7	-7	nt	nt
O=c1[nH]c(=S)c2c(n1-c1ccccc1)CCC2	0	5.9*	5	6	1	9
COc1ccc(Cl)cc1NC(=O)Nc1cccc([N+](=O)[O-])c1C	0	8.3*	18	8	2	-1
Cc1ccc(NC(=O)N2CCCC(C(N)=O)C2)cc1 (stereo unspecified)	0	0	-4	-5	nt	nt
CN(Cc1ccncc1)C(Cc1ccccc1)C1CCN(C(=O)CCc2ccco2)CC1 (stereo unspecified)	0	-1	-4	-12	nt	nt
COc1ccc(NC(=O)Cn2cnc3sc(C)c(S(=O)(=O)N4CCCCC4)c3c2=O)cc1OC	0	-1	9	0	nt	nt
C=CCOc1ccccc1CN1CCN(Cc2ccsc2)C(CCO)C1 (stereo unspecified)	0	6.1*	1	2	-1	-5
CC[n+]1c(/C=C2\Sc3ccc(-c4ccccc4)cc3N2CCO)ccc2ccccc21	-1	22*	11	91*	0	1
COc1cccc(C2C(C#N)=C(N)OC3=C2C(=O)CC(C)(C)C3)c1OC(=O)N1CCOCC1 (stereo unspecified)	0	-1	13	5	nt	nt
CC(C)(C)NC(=O)C(c1ccccc1)N(CC1CCCO1)C(=O)c1csnn1 (stereo unspecified)	0	0	-1	5	nt	nt
CN(C)CC(C)(C)C1OCC2(CO1)COC(C(C)(C)CN(C)C)OC2 (stereo unspecified)	0	6.9*	13	13	0	-2
CCOCCCNC(=O)/C(C#N)=C/c1ccc(Cl)c([N+](=O)[O-])c1	1	-3	16	5	nt	nt
COc1ccccc1OCc1nc2ccc(-c3cn[nH]c3)cc2c(=O)[nH]1	0	0	19	-4	nt	nt
COCCNC(=O)CCNS(=O)(=O)c1ccc(OC)cc1	0	0	-6	-9	nt	nt
Cc1ccc(Nc2nc(N3CCOCC3)c3ccccc3n2)cc1	0	0	-7	-2	nt	nt
Cn1c(SCC(=O)Nc2ccc(F)c(F)c2)nnc1-c1ccccn1	0	3	3	-13	nt	nt
Oc1ccc(Nc2ncnc3ccc(I)cc23)cc1	0	8.2*	8	16	2	8
CC1=C(C(=O)NC(C)C)C2(CCCCC2)OC1=O	0	7.3*	-6	-4	1	-7
Cc1ccc(S(=O)(=O)NCCN(C(C)C)C(C)C)c(C)c1	0	0	4	-6	nt	nt
O=C(Nc1ccc([N+](=O)[O-])cc1)/C(=C/c1ccccc1)NC(=O)c1ccccc1	0	7.3*	-6	-2	0	12
SMILES	FBW7 activator	GPR151 ag	MITF primary	TEAD-YAP block	GPR151 conf act	GPR119 counter
CC(=O)c1c(C)[nH]c(C(=O)N2CCN(c3ccccc3)CC2)c1C	0	13*	14	5	-1	-3
CO[C@H]1C[C@H](O[C@H]2[C@H](C)[C@@H](OC3O[C@H](C)C[C@H](N(C)C)[C@H]3OC(C)=O)[C@@H](C)C[C@]3(CO3)C(=O)[C@H](C)[C@@H](OC(C)=O)[C@@H](C)[C@@H](C)OC(=O)[C@@H]2C)O[C@@H](C)[C@@H]1OC(C)=O (stereo partly specified)	0	6.3*!	11	-3	1	-8
CCC(=O)/C=C1/Sc2ccc(OC)cc2N1CCO	0	-1	-7	-3	nt	nt
O=c1[nH]cc(N=Cc2ccc([N+](=O)[O-])cc2)c(=O)[nH]1	0	6.5*	-2	-9	-1	-1
NC(=O)c1ccc2nc(N3CCN(c4ccccn4)CC3)sc2c1	0	8.1*	-6	-49	0	-2
COc1cccc(-c2cc(C(=O)Nc3cc(C)nn3-c3ccccc3)no2)c1	0	1	3	1	nt	nt
CC(C)CCNC(=O)CC1Nc2c3ccccc3nc(=S)n2C1=O (stereo unspecified)	0	-1	-3	2	nt	nt
CCOC(=O)C1=C(CSc2nc3c(cc2C#N)CCC3)OC(N)=C(C#N)C1c1ccc(SC)cc1 (stereo unspecified)	0	0	11	1	nt	nt
FC(F)(F)c1ccc(-c2cnnc(N3CCN(Cc4cccnc4)CC3)n2)cc1	0	6.0*	-2	6	0	-2
COC(=O)c1c(N)sc(C)c1-c1cccc(Cl)c1	0	6.0*	-5	1	1	18
c1cncc(-c2noc(CCC3CCCC3)n2)c1	0	7.7*	-12	-5	1	3
CC(=O)c1c(C)oc2c(Br)cc(NS(=O)(=O)c3ccccc3C)cc12	0	1	11	11	nt	nt
COc1ccc(CN2CCNC(=O)C2CC(=O)NCc2ccc(Cl)s2)cc1OC (stereo unspecified)	0	0	-2	-6	nt	nt
COc1ccc(OCC(O)Cn2c(NCCN)nc3c2c(=O)n(C)c(=O)n3C)cc1 (stereo unspecified)	0	1	-7	-1	nt	nt
Cc1ccc(NC(=O)C(=O)N/N=C/c2ccc([N+](=O)[O-])cc2)cc1C	0	15*	-18	-18	0	14
CN1C(=O)c2cccc(NC(=O)c3ccc4ccccc4c3)c2C1=O	0	7.6*	3	0	1	4
Cn1cnnc1SCCNC(=O)c1ccc(OCC(=O)C2CC2)cc1	0	6.9*	7	1	0	12
Cc1ccc(NC(=O)C2CC(Cl)=CCC2C(=O)O)cc1[N+](=O)[O-] (stereo unspecified)	0	18*	-6	9	0	-4
COc1ccccc1NC(=O)C(=O)N/N=C/c1ccc(C(=O)O)cc1	0	5.3*	14	4	0	-5
Cc1nn(-c2ccccc2)c(Cl)c1/C=C1\SC(=S)NC1=O	0	5.3*	4	1	1	9
CC(=O)N1N=C(c2ccc3nccnc3c2)CC1c1ccccc1 (stereo unspecified)	0	5.9*	13	1	-2	-21
